Measured values from PubChem BioAssay AID2284102 (EPA ToxCast).
Records with an inconclusive call do not appear. Calls of active or inactive are those of the source. How the source made its calls: active means hit-call score of the fitted dose curve at least 0.9, where 1 is the maximum; inconclusive means response in the unintended direction; inactive means score below 0.9.

What follows are molecules tested against Tyrosine-protein kinase Lyn (Homo sapiens) (UniProt P07948) (assay: ERF_FR_ENZ_hLYN: Eurofins (ERF) Enzymatic Radiometric [Km ATP] KinaseProfiler LeadHunter Assay for human LYN Tyrosine Kinase).
Method: ERF_FR_ENZ_hLYN is a biochemical, single-readout assay that uses extracted gene-proteins in a cell-free assay. Measurements were taken 0.5 hour after chemical dosing in a 96-well plate. See LYN (B) Human TK Kinase Enzymatic HTRF Assay [Km ATP], Cerep.ERF_FR_ENZ_hLYN is an assay component calculated from the ERF_FR_ENZ_hLYN assay. It is designed to measure enzyme activity using a type of enzyme reporter as detected by fluorescence intensity with HTRF technology.Data from the assay component ERF_FR_ENZ_hLYN was analyzed at the assay endpoint, ERF_FR_ENZ_hLYN, in the positive analysis fitting direction relative to DMSO as the negative control and baseline of activity. Using a type of enzyme reporter, loss-of-signal activity can be used to understand changes in enzymatic activity as they relate to gene LYN. To generalize the intended target to other relatable targets, this assay endpoint is annotated to the kinase intended target family, where the subfamily is non-receptor tyrosine kinase.
Lyn (h) is incubated with 50 mM Tris pH 7.5, 0.1 mM EGTA, 0.1 mM Na3VO4, 0.1% […], 0.1 mg/mL poly(Glu, Tyr) 4:1, 10 mM MgAcetate and [gamma-33P]-ATP (specific activity and concentration as required). The reaction is initiated by the addition of the Mg/ATP mix. After incubation for 40 minutes at room temperature, the reaction is stopped by the addition of phosphoric acid to a concentration of 0.5%. An aliquot of the reaction is then spotted onto a filter and washed four times for 4 minutes in 0.425% phosphoric acid and once in methanol prior to drying and scintillation counting.Compound should be supplied in 100% DMSO.We require a stock solution at a concentration of at least 50x higher than the Final Assay Concentration of your cpd. A 10mM stock is also acceptable.When ordering fewer than 60 kinase assays, we need 120uL of 50x concentrated stock. For more than 60 assays, we need 420 uL of 50xcc stock. Please apply the conversion if you provide 10mM stock solution or compounds in powder form (pre-weighed is required) From 50 cpds supplied as solids, the TAT will be extended.

Sequence of Tyrosine-protein kinase Lyn (Homo sapiens) (P07948 whole entry, looked up): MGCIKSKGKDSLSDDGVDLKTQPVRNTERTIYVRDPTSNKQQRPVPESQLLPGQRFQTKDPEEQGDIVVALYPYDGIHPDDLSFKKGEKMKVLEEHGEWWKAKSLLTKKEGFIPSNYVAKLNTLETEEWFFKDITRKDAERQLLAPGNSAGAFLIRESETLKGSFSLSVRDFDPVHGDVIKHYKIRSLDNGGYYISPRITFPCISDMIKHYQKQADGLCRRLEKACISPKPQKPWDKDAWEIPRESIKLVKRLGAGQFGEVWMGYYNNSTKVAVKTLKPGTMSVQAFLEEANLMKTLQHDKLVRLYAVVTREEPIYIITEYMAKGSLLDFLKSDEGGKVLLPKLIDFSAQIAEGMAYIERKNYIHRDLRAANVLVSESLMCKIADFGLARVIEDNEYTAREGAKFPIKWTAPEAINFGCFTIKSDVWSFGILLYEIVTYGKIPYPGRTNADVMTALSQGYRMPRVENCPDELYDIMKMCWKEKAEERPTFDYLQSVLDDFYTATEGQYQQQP

AC50, active:
COc1cc(CCC(=O)CC(=O)CCc2ccc(O)c(OC)c2)ccc1O 2360 nM
COc1cc(/C=C/C(=O)CC(=O)/C=C/c2ccc(O)c(OC)c2)ccc1O 24.6 nM
O=C(/C=C/c1ccc(O)cc1)CC(=O)/C=C/c1ccc(O)cc1 2600 nM
